Data on 9 molecules can be found in ChEMBL document CHEMBL3988442, “University of Dundee, Small-Polar-MMV Screening Library” (2021).

For part of these data: Potency and affinity values are given separately.

Common to all, as to parameters: scale not given: direction of the effect not stated beside the values
In experiment [1] the target is Protein translocase subunit SecA (Escherichia coli (strain K12)) (UniProt P10408). As to the kind of experiment: Assay to Identify E. coli SecA ATPase Inhibitors. It counts as functional. To be noted: 30 µM.
Experiment [2] addresses T1, Ubiquitin-activating enzyme e1, putative (Leishmania donovani (strain BPK282A1)) (UniProt E9BSI1).
T1 sequence (whole entry): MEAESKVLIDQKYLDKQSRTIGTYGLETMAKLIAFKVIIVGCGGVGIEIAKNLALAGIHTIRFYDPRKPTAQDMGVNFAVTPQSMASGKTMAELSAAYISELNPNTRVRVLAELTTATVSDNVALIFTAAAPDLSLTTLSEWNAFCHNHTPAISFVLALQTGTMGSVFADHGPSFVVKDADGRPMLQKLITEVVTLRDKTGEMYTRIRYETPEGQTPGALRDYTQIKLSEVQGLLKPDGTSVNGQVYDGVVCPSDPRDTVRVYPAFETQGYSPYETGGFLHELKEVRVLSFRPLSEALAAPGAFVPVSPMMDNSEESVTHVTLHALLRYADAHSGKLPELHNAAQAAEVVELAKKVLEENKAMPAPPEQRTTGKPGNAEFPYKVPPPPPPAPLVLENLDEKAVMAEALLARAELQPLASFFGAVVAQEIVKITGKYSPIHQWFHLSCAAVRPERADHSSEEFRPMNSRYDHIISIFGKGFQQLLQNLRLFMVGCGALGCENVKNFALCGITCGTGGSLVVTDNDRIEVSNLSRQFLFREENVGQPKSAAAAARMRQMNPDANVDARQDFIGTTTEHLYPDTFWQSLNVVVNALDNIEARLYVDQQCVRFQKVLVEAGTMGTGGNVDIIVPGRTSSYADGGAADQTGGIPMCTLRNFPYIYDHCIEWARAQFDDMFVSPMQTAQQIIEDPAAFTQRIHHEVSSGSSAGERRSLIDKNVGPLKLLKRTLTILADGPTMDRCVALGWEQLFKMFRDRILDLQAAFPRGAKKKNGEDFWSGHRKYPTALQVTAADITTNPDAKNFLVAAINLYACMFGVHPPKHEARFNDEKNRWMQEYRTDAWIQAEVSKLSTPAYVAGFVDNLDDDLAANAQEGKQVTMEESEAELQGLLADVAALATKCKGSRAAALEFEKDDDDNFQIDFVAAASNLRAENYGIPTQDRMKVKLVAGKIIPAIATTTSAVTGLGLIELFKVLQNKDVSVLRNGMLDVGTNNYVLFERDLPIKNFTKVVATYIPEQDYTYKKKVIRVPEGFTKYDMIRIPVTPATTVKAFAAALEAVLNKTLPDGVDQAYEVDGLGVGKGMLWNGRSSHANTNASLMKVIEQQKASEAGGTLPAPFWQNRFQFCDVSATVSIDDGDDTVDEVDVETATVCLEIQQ
As to the kind of experiment: Leishmania donovani Ubiquitin Activating Enzyme (LdE1). To be noted: 30 µM. Type of experiment: functional.

Experiment [3] has as its target AMP-activated protein kinase, AMPK (Homo sapiens) (UniProt P54646+O43741+P54619+Q9UGJ0+Q9Y478+Q13131+Q9UGI9). The experiment in a line: AMP-dependent Kinase enzyme assay. An in vitro enzyme assay that detects ADP turnover that is directly proportional to AMPK activity. This uses naive AMPK that is activated during the assay with MK-8722. To be noted: 30 µM. Type of experiment: functional.

Experiment [4] has as its target Sialic acid-binding Ig-like lectin 9 (Homo sapiens) (UniProt Q9Y336). The experiment in a line: Hs-Siglec9 ALPHAscreen SOP 20170721. To be noted: 10 µM.
A further experiment has as its system Trypanosoma cruzi. The experiment in a line: Trypanosoma cruzi phosphomannomutase and mannose-1-phosphate guanylyltransferase assay. Type of experiment: functional. To be noted: 10 µM.
For experiment [5], the target named is T2, Arginase-2, mitochondrial (Homo sapiens) (UniProt P78540).
T2 sequence (whole entry): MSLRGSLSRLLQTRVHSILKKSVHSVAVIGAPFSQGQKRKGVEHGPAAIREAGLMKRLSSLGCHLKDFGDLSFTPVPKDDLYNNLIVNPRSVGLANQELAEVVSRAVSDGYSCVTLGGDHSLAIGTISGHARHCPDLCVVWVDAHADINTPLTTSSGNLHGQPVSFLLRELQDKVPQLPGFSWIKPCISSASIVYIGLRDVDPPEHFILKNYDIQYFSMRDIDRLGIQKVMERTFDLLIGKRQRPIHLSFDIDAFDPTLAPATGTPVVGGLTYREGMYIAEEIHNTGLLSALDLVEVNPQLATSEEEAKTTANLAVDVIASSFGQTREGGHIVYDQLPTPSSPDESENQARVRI
The experiment in a line: in vitro enzyme assay to detect the production of urea directly proportional to the activity of Arginase II. Also: in the data most compounds retested in dose-response had high values. It counts as functional. To be noted: 33.3 µM.

For experiment [6], the target named is T3, Proteasome subunit beta (Trypanosoma cruzi) (UniProt O96673).
T3 sequence (whole entry): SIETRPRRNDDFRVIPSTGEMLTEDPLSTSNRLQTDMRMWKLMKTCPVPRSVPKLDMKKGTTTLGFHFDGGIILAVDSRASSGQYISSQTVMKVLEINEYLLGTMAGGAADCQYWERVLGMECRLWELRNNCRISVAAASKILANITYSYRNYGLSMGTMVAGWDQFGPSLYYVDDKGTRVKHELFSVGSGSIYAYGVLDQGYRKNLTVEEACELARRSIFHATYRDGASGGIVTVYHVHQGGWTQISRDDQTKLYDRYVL
As to the kind of experiment: Trypanosoma cruzi proteasome chymotrypsin-like activity (TcProtChymo) assay. Also: in the data most compounds retested in dose-response had high values. To be noted: 9.37 µM. It counts as functional.

The species entered for a further experiment is Homo sapiens. The experiment in a line: To identify inhibition of the IFN signalling (Jak-Stat) pathway via expression of an eGFP reporter gene under the control of an IFN-stimulated response element (ISRE) containing MxA promoter. Type of experiment: functional. To be noted: 30 µM. In general terms: Reporter assays use an easily measured gene product as a stand-in for the process of interest.

Experiment [7] has as its target T4, Tyrosyl-tRNA synthetase, putative (Trypanosoma cruzi (strain CL Brener)) (UniProt Q4DSP6).
T4 sequence (whole entry): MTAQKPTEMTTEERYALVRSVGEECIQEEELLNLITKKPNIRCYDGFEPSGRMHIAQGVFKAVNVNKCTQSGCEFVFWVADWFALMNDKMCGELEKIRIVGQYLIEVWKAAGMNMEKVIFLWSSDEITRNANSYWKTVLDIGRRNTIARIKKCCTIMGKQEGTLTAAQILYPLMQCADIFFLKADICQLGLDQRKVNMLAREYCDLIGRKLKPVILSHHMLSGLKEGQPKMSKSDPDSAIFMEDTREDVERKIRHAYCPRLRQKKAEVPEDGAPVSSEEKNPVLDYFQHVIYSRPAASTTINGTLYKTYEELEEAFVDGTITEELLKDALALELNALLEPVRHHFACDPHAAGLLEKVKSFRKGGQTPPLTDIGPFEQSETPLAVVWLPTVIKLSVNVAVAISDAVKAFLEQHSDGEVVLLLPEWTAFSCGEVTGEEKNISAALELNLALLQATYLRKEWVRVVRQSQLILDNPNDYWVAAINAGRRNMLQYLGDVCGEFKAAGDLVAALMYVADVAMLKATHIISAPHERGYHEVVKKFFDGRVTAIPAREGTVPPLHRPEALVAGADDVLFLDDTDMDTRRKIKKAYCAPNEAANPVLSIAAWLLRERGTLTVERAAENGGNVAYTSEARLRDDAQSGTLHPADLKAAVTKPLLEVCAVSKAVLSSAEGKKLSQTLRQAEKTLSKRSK
As to the kind of experiment: Trypanosoma cruzi tyrosyl tRNA synthetase (TcYRS) _High Tyrosine SOP. Also: in the data most compounds retested in dose-response had high values. Type of experiment: functional. To be noted: 30 µM.

In experiment [8] the target is T4, Tyrosyl-tRNA synthetase, putative (Trypanosoma cruzi (strain CL Brener)). As to the kind of experiment: Trypanosoma cruzi tyrosyl tRNA synthetase (TcYRS) SOP. Type of experiment: functional. To be noted: 30 µM.
Experiment [9] addresses Chromo domain-containing protein 1 (Saccharomyces cerevisiae (strain ATCC 204508 / S288c) (Baker's yeast)) (UniProt P32657). As to the kind of experiment: ScCHD-1 Enzyme Inhibition Assay. Also: in the data most compounds retested in dose-response had high values. It counts as functional. To be noted: 30 µM.

Sequence of Sialic acid-binding Ig-like lectin 9 (Homo sapiens) (Q9Y336 whole entry): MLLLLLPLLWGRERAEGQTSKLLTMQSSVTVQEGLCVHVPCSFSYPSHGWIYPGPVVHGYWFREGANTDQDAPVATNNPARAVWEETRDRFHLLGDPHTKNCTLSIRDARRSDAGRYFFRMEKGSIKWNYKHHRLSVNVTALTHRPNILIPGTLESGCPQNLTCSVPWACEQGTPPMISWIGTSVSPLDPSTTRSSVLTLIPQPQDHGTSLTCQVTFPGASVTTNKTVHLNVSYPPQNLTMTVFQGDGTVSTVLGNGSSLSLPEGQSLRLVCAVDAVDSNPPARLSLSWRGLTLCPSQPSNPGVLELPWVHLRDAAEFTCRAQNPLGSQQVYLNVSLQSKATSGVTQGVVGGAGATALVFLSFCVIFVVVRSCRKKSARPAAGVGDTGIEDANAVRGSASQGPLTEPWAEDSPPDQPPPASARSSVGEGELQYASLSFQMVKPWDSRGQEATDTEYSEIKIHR
Sequence of Protein translocase subunit SecA (Escherichia coli (strain K12)) (P10408 whole entry): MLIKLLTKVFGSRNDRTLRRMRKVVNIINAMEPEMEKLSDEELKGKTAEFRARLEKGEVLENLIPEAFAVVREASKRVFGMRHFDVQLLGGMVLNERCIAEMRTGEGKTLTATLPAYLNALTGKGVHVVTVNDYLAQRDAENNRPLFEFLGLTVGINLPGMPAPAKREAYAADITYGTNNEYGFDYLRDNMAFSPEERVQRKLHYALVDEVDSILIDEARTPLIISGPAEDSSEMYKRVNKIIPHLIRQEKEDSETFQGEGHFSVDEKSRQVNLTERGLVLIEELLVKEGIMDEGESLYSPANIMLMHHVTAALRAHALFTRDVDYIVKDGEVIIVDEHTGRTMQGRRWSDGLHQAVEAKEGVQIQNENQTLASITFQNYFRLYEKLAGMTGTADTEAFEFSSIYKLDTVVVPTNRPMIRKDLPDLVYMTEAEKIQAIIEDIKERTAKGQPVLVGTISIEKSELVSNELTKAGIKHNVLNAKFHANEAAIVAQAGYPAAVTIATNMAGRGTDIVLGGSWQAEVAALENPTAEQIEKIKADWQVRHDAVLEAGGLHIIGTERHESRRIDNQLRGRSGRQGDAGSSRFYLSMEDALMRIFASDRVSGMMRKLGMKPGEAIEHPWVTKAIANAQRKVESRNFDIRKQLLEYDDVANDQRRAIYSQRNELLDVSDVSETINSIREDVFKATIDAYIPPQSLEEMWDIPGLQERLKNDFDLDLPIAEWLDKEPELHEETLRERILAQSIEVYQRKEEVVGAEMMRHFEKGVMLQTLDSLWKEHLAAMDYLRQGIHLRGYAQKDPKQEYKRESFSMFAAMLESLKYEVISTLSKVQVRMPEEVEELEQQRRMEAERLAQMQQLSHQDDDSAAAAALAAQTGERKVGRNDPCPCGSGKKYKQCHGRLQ
Sequence of Chromo domain-containing protein 1 (Saccharomyces cerevisiae (strain ATCC 204508 / S288c) (Baker's yeast)) (P32657 whole entry, the tested form may be a part): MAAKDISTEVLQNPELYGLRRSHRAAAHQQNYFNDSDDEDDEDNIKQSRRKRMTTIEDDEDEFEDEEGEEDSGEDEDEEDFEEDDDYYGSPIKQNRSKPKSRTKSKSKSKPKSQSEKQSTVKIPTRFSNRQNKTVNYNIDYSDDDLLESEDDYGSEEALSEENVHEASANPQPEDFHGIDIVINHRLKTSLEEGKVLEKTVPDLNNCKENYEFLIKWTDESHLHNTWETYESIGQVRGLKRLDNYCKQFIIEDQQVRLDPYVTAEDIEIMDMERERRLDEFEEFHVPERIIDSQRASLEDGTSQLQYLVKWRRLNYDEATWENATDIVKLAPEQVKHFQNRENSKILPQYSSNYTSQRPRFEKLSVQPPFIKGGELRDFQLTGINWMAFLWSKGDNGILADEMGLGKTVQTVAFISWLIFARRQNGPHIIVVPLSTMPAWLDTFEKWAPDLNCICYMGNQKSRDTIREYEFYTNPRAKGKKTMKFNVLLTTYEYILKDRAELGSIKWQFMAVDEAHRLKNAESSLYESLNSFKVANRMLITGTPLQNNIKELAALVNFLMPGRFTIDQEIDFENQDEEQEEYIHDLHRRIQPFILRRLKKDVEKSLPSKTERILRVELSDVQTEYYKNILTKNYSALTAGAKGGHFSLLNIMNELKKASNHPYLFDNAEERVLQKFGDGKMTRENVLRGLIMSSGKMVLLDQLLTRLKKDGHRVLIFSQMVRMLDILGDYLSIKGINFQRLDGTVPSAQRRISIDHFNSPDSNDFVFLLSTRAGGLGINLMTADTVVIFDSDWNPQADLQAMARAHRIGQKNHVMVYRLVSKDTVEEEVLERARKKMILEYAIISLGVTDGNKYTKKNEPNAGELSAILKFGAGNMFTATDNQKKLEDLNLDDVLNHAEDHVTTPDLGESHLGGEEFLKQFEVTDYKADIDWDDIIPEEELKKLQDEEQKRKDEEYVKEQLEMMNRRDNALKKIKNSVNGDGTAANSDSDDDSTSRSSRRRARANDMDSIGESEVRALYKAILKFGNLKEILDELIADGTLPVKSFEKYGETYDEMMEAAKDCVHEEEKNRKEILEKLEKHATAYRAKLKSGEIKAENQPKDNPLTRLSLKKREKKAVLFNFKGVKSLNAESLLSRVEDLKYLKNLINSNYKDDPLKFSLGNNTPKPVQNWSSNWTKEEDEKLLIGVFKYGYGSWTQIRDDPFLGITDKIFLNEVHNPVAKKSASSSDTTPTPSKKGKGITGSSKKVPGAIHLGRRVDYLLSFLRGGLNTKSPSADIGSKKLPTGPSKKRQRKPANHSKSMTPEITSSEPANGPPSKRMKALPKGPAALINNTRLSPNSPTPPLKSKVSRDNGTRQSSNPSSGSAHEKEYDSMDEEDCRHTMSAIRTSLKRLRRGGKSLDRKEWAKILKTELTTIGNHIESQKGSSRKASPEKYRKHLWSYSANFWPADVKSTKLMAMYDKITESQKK

In the case of `COc1c(C)cnc(CN2CCCCC2Cn2nc(C)nc2C)c1C` (centres undefined), the Percent Effect is 0.617% in experiment [1]; 17.7% in experiment [2]; -1.73% in experiment [3]; -6.46% in [4]; 2.55% in the experiment with Trypanosoma cruzi; 5.32% in [5]. Also, the Percent Effect was 14.8% in experiment [6]; 4.74% in the experiment filed under Homo sapiens; 14.3% in experiment [7]; 26.6% in [8]; -9.69% in experiment [9].

`CCc1cc(=O)[nH]c2nnc(SCC(=O)OC)n12`: the Percent Effect is 0.274% in experiment [1]; 16.4% in experiment [2]; -5.37% in experiment [3]; -14.2% in experiment [4]; 3.72% in the experiment on Trypanosoma cruzi; 18.2% in [5]. Moreover, the Percent Effect was 15.6% in experiment [6]; -0.951% in the experiment listed under Homo sapiens; 6.45% in [7]; 17.5% in experiment [8]; -6.44% in experiment [9].

As for `CCN(C)c1ncnc2c1CCN(Cc1csc(C)n1)CC2`, the Percent Effect was -0.747% in experiment [1]; 8.11% in experiment [2]; 4.65% in experiment [3]; 2.61% in experiment [4]; -1.07% with Trypanosoma cruzi; 4.78% in experiment [5]. The Percent Effect is 25.1% in experiment [6]; -16.4% in the experiment filed under Homo sapiens; 6.49% in experiment [7]; 15.4% in [8]; -2.96% in experiment [9].

Consider `O=C(NC1=NCCCN1c1ccc(Cl)cc1)c1cccc(Cl)c1`, for which the Percent Effect is -4.08% in [1]; -5.2% in [2]; 0.353% in experiment [3]; -0.0638% in experiment [4]; -6.39% in the experiment on Trypanosoma cruzi; 1.38% in experiment [5]. The Percent Effect in experiment [6] is 15.1%; in the experiment listed under Homo sapiens it was 3.87%; in experiment [7], -5.38%; in experiment [8] it was -8.64%; in experiment [9] it was 0.69%.

In the case of `CCC(C)(C)NC(=O)C1CC(=O)N(CC2CC2)C1` (centres undefined), the Percent Effect in experiment [1] was -2.71%; in experiment [2], 13.5%; in [3], 9.25%; in experiment [4], -3.89%; in the experiment with Trypanosoma cruzi, -7.15%; in [5] it was 3.14%. The Percent Effect in [6] was 11.3%; in the experiment listed under Homo sapiens, 17.7%; in experiment [7], 2.97%; in experiment [8], -18.3%; in experiment [9], -7.51%.

For the molecule `CN1CCOC(CNCc2nc(-c3ccccc3)cs2)C1` (centres undefined), the Percent Effect in experiment [1] is -3.28%; in experiment [2], -12.7%; in experiment [3] it was -8.45%; in [4], 1.64%; in the experiment on Trypanosoma cruzi, 5.95%; in [5], -1.9%. Besides, the Percent Effect in [6] was 1.39%; in the experiment listed under Homo sapiens, -25.8%; in experiment [7] it was 1.48%; in experiment [8] it was 1.27%; in experiment [9] it was 4.02%.

With `CC(C)NC(=O)N1CCN(CC2CC2)CC2(CC(=O)N(C)C2)C1` (centres undefined), the Percent Effect in experiment [1] is 0.576%; in experiment [2] it was -10.8%; in [3], 3.4%; in experiment [4], -6.25%; in the experiment with Trypanosoma cruzi it was 0%; in [5], 1.25%. Also, the Percent Effect is 7.02% in experiment [6]; -5.18% in the experiment listed under Homo sapiens; 82.2% in experiment [7]; -6.1% in [8]; 16.8% in experiment [9].

With `CNC(=O)c1ccc(OC2CCN(S(C)(=O)=O)CC2)c(Cl)c1`, the Percent Effect is -2.46% in experiment [1]; 4.17% in [2]; -2.06% in experiment [3]; -2.97% in [4]; 0.68% in the experiment with Trypanosoma cruzi; 2.65% in experiment [5]. Moreover, the Percent Effect in [6] is 14.7%; in the experiment filed under Homo sapiens, 24.7%; in experiment [7] it was 6.32%; in experiment [8], 10.3%; in [9] it was -2.92%.

Regarding `COCCCN(CCOC)C(=O)Nc1ccccc1Br`, the Percent Effect in experiment [1] was 0.00988%; in [2], -5.26%; in [3], 4.89%; in [4], -4.8%; with Trypanosoma cruzi, -1.46%; in experiment [5], -10.7%. The Percent Effect is 2.01% in experiment [6]; -13.7% in the experiment listed under Homo sapiens; 3.19% in experiment [7]; 2.6% in experiment [8]; 0.558% in [9].
